HDAC3 inhib: human HDAC3 inhibition | inhibition, % at 8.3 µM | AID 2718 | 320,000 tested, 0.15% active | recombinant HDAC3, fluorogenic peptide/trypsin coupled, fluorescence | O15379; in the data active means inhibition above about 26%, passing the limit was not always enough; inconclusive means no clear call, values can overlap the other calls
DSG3 Ab inh: inhibitors of pemphigus antibody binding to human desmoglein-3 | AID 588358 | 310,000 tested, 0.48% active | binding (percent of control), % at 10 µM | DSG3-coupled beads, scFv-anti-DSG3-GFP binding, flow cytometry; hits give low values | P32926;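 active means binding more than 3 SD below its plate's average and above zero; inconclusive means below that plate limit but binding exactly zero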;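 further: hits lower antibody fragment binding to DSG3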
Target sequence (P32926 whole entry, looked up, the tested form may be a part): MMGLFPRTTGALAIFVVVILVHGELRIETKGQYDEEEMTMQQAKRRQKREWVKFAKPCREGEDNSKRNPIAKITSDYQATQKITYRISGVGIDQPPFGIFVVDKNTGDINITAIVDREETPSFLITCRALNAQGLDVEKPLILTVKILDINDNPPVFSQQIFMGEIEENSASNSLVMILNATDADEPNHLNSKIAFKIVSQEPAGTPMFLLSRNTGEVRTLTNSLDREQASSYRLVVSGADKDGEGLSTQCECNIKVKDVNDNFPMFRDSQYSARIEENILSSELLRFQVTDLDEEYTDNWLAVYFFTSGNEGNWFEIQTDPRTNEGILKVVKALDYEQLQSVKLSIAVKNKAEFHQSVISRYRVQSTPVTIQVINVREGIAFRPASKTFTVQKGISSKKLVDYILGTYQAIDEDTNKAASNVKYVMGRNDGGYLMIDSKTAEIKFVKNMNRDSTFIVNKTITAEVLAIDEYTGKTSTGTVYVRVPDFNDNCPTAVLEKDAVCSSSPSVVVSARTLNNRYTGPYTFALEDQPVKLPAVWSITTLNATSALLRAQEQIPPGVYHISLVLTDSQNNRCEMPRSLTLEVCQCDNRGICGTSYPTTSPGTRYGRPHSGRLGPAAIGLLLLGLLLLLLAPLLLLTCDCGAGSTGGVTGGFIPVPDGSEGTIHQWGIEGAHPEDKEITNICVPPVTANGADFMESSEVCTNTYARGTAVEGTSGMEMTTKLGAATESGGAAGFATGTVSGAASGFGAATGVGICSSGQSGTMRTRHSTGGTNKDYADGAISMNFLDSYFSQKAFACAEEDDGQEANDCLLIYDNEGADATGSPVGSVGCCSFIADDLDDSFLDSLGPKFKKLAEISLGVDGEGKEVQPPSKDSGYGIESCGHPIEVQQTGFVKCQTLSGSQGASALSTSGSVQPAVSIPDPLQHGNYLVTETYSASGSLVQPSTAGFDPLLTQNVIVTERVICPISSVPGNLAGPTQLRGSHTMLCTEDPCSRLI
VLA-4 inh: inhibition in a human VLA-4 binding assay | AID 2557 | VLA-4 expressing cells, ligand binding flow cytometry | 330,000 tested, 0.2% active | inhibition, % (about 7 µM as worked out from the volumes in the protocol) | P13612
PKD1 kinase inh: PKD1 (human) kinase inhibition | 200,000 tested, 0.056% active | PKD1 kinase fluorescence polarization assay | inhibition, % (concentration not given with the values) | Q15139
LANA-H2B inh: blocks KSHV LANA binding to histone H2A/H2B. Q9QR71. cell-free LANA-H2A/H2B peptide, fluorescence polarization. inhibition, % (test concentration not listed). 320,000 tested, 0.6% active; in the data active means inhibition mostly above about 10%, no sharp cut-off; inactive means mostly below about 6.7%
GRK2 aptamer HTS: blocks RNA aptamer binding to human GRK2; inhibition of aptamer binding, % at 10 µM; P25098; 330,000 tested, 0.59% active; bead flow cytometry, FAM-aptamer displacement from GRK2;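 active means inhibition of aptamer binding above 40%, roughly 3 SD of noise, on plates passing a quality check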;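 further: median bead fluorescence of bound FAM aptamer so fluorescent compounds give negative values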
* hit, by the source's call; ? = inconclusive; · = not tested or not shown; + = active, no number. Compounds with a hit are over-represented: about 1.8% of the library has one in this group of screens. Unless noted, no stated cut-off is given here; in the data, active means inhibition above about 50%; inactive means the rest.

SMILES | HDAC3 inhib | DSG3 Ab inh | VLA-4 inh | PKD1 kinase inh | LANA-H2B inh | GRK2 aptamer HTS
CCCCNC(=O)COC(=O)c1ccc(C)c(NC(=O)c2ccco2)c1 | 1 | 110 | 11 | 5 | 2 | 0
CNCc1ccccc1Sc1ccc(O)c(O)c1 | 2 | 57* | 6 | 11 | · | 4
O=C(CC1SC(N2CCCCC2)=NC1=O)Nc1cccc(C(=O)O)c1 (centres undefined) | -5 | 100 | -9 | 3 | 14* | 0
O=C(COc1ccc(Cl)cc1)NC1=NN(c2ccccc2)C(=O)C1 | -3 | 103 | -2 | -9 | -2 | 1
O=C(CSCc1cc(=O)[nH][nH]1)Nc1ccc(F)cc1 | 0 | 104 | 16 | -4 | 18* | 1
CCCC(CCC)=NNC(=O)c1ccccc1F | 3 | 98 | -18 | 1 | -2 | 0
S=C(N/N=C/c1cccc2ccccc12)Nc1cccc(Cl)c1 | -7 | 91 | -4 | · | 1 | ·
CC(C)NC(=O)c1ccc(N(Cc2ccccc2)S(C)(=O)=O)cc1 | 5 | 88* | 6 | · | -3 | 2
O=S(=O)(O)c1cc(O)c2ccc(Nc3ccccc3)cc2c1 | · | 44* | · | · | · | ·
Cc1ccc(-n2nnnc2SCC(=O)c2c(N)n(CC(C)C)c(=O)n(C)c2=O)cc1 | 0 | 84* | 26 | -7 | -3 | 0
O=C(N/C=C/n1cnc2cc(C(F)(F)F)ccc21)c1ccccc1F | 6 | 104 | 3 | -1 | 2 | 0
Cc1ccc(S(=O)(=O)N2CCN(C(=O)COC(=O)c3cncc(Br)c3)CC2)c(C)c1 | -4 | · | 20 | · | 6 | 7
CCOc1ccc(C(=O)NNC(=O)CN2C(=O)NC3(CCCC3)C2=O)cc1 | 0 | 101 | -1 | · | -6 | 0
NC(=O)CC(NC(=O)c1cccc(Br)c1)c1ccc(NC2CCCCCCCCCCC2)c([N+](=O)[O-])c1 (centres undefined) | -2 | 99 | 2 | · | 0 | 1
CC[C@H]1c2[nH]c3ccccc3c2C[C@H]2C(=O)N(c3ccc(F)cc3)C(=O)N21 | 5 | 100 | 18 | · | + | 0
Nc1nc(N)nc(-c2cc(C(F)(F)F)ccc2Cl)n1 | 28* | 96 | -14 | · | 8 | 3
c1ccc(-c2ccccc2OCCCCN2CCCCC2)cc1 | 3 | 107 | -1 | -1 | 4 | 0
COc1cc(CN2CCC(Cc3ccccc3)CC2)cc([N+](=O)[O-])c1O | -2 | 105 | -14 | · | 20* | 3
Cc1ccc(Cl)cc1N1CCN(C(=O)Cc2c(C(=O)O)[nH]c3ccc(Cl)cc23)CC1 | 8 | 23* | -4 | -5 | 1 | 0
CN(C)CCNc1nc2c(c(=O)[nH]c(=O)n2C)n1CCOc1ccccc1 | 4 | 81* | 6 | · | -1 | 2
C[C@@H]1CN([C@H](C)CO)C(=O)CCCn2nncc2CO[C@H]1CN(C)Cc1ccc(O)cc1 | · | 31* | · | · | · | ·
CCOc1ccc(-n2c(=O)c3sccc3n(CC(=O)NC3CCCCC3)c2=O)cc1 | -3 | 94 | 11 | · | 29* | 0
O=C1C=C(NCCc2cc(Br)c(O)c(Br)c2)C(=O)c2ncccc21 | · | 58* | · | · | · | ·
CC(=O)Nc1cccc(OCc2ccc(S(=O)(=O)Cc3ccccc3)cc2)c1 | 12 | 58* | 4 | 10 | -1 | 0
CCCN(CCC)C(=O)C1CC(=O)OC12CCCCC2 (centres undefined) | 4 | · | 4 | 3 | 13* | 0
SMILES | HDAC3 inhib | DSG3 Ab inh | VLA-4 inh | PKD1 kinase inh | LANA-H2B inh | GRK2 aptamer HTS
Cc1noc(C)c1C(=O)OCC(=O)c1c[nH]c2ccccc12 | -4 | 117 | -35 | 3 | 5 | 10
CN(C)CCN(C(=O)C1CCN(S(=O)(=O)c2cccs2)CC1)c1nc2ccccc2s1 | 5 | 109 | 8 | · | 4 | 0
COc1ccccc1NC(=O)c1ccc(NC(=O)COC(=O)C2CC2C)cc1 (centres undefined) | -1 | 89 | -8 | 2 | 19* | 0
COc1ccc(CSCC(=O)N/N=C/c2ccccc2O)cc1 | -5 | 53* | 7 | 1 | 4 | 0
O=C(Nc1cccc(F)c1)Nc1ccnn1C1CCN(C(=O)CCN2CCCO2)CC1 | 0 | 0.6* | -4 | · | 2 | 0
CC(C)(C)C(=O)Nc1ccc(C(=O)N/N=C/c2ccccc2OC(=O)c2ccccc2)cc1 | 35* | 99 | 0 | 9 | -5 | 0
O=C(CS(=O)(=O)c1ccccc1)NC1CCCCC1 | 0 | 105 | -2 | 3 | 4 | 0
NC(=S)N=Nc1c(O)n(Cc2ccccc2)c2ccccc12 | 4 | 88 | 2 | -8 | -1 | 0
CC(=O)Nc1ccc(S(=O)(=O)N(C)CC(=O)OC2CCCCC2=O)cc1 (centres undefined) | -4 | 96 | -5 | · | 59* | 0
CCS(=O)(=O)c1ccc2oc(SCC(=O)c3c(N)n(C4CC4)c(=O)[nH]c3=O)nc2c1 | 9 | 96 | 0 | · | 47* | 3
CN1C(=O)/C(=C2\SC(=S)N(CCCCCC(=O)O)C2=O)c2ccccc21 | -3 | 45* | 2 | · | 2 | 3
CC(=NNC(=O)c1cccc(S(=O)(=O)N2CCOCC2)c1)c1ccc(Cl)cc1 | -5 | 95 | 1 | · | 3 | 1
CC1CCCC(C)N1CC(O)COCc1ccccc1F (centres undefined) | 5 | 105 | 14 | · | -4 | 1
COc1ccc(C(=O)n2cc(C(=O)c3cc(C)ccc3O)cn2)cc1OC | 53* | 101 | 17 | 0 | -2 | 9
Cn1c(=NC(=O)C2=NNC(=O)CC2)sc2ccccc21 | 6 | 115 | -2 | 3 | 15* | 1
COc1ccc(Br)cc1C1CC(=O)N2CN(Cc3ccccc3)CSC2=C1C#N (centres undefined) | 32* | 98 | 1 | -8 | -1 | 0
CC(=O)c1c(C)[nH]c(C(=O)COC(=O)c2c(C)noc2C)c1C | -1 | · | 9 | · | 3 | 0
Cc1cc(OCC(=O)Nc2ccncc2)cc(C)c1Cl | 0 | 114 | 7 | · | -1 | 6
CC(C)c1ccc(NC(=O)C(c2ccccc2)N2CCN(C(=O)c3ccco3)CC2)cc1 (centres undefined) | -2 | · | -4 | -5 | 2 | 2
CN(C)S(=O)(=O)c1cccc(NC(=O)CCc2c[nH]c3ccccc23)c1 | 10 | 101 | 8 | -3 | + | 0
CCN(CC)S(=O)(=O)c1ccc(C(=O)N2CCN=C2SCc2cccnc2)cc1 | -3 | 97 | -5 | -5 | 26* | 1
CCOc1cc(/C=N\NC(=O)c2ccc(C)nc2)ccc1OC(=O)c1ccc(F)cc1 | -3 | 66* | 3 | · | -6 | 1
CCN1CCN(C(=O)COCc2cc(-c3ccc4c(c3)OCO4)on2)CC1 | 7 | 101 | 11 | · | 2 | 0
C[C@H]1COC(=O)[C@@H](Cc2ccc(F)cc2)CC/C=C/C[C@@H](CC(=O)N(CCO)Cc2ccccc2)C(=O)N1 | -1 | 80* | 8 | · | 0 | 0
Cc1cc(SCC(=O)Nc2ccc3[nH]c(=O)[nH]c3c2)nc2ccccc12 | 1 | 76* | 0 | · | -4 | 0

Source: PubChem BioAssay
